Hits are enriched below; roughly 19% of the tested compounds scored in any of these assays.
IL1B secr inh: qHTS for Inhibitors of Inflammasome Signaling: IL-1-beta AlphaLISA Primary Screen. THP-1 LPS/ATP IL-1B secretion, AlphaLISA, 16 h; active compounds read low. activity change, % at 57.5 µM. 360,000 tested, 4.7% active. AID 743279, 2014; in the data active means activity change below about -50%; inconclusive means mostly about -30% to -49%
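Secreted IL-1B measured by AlphaLISA bead assay after 16 h compound exposure of THP-1 cells; compounds (final up to 57.5 uM) added 1 h before LPS (250 ng/mL) and ATP (1.25 mM) stimulation; lower signal means less secretion.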
TDP1 cell CPT: qHTS for Inhibitors of human tyrosyl-DNA phosphodiesterase 1 (TDP1): qHTS in cells in presence of CPT; chicken DT40 Tdp1-/-;hTDP1 cells + 20 nM CPT, ATP luminescence, 48 h; Potency, µM (doses to about 46.2 µM), without a hit: at the highest dose activity change, negative = growth inhibition, actives largely listed as inhibitors; 420,000 tested, 12% active; further: potency means the concentration at half of the fitted maximal effect; nearly all actives have a fitted effect of over 55% in size
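Chicken DT40 Tdp1-/- cells complemented with human TDP1, 400 cells/well, exposed to compounds plus 20 nM camptothecin for at least 48 h at 37 C; viability read as ATP content by CellTiter-Glo luminescence.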
HT1080NT lethal: qHTS for induction of synthetic lethality in tumor cells producing 2HG: qHTS for the HT-1080-NT fibrosarcoma cell line; HT-1080-NT fibrosarcoma viability, CellTiter-Glo ATP luminescence, 48 h; Potency, µM (highest dose often 46.1 µM), for the others: at the top dose activity, negative = less viability, most hits filed as cytotoxic; 360,000 tested, 1.6% active; AID 686970, 2013;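 further: NT is the 2HG producing partner of a matched IDH1 knockdown line; potency means the concentration at half of the fitted maximal effect; 0% = DMSO-treated cells and -100% = media-only wells without cells; nearly all actives have a fitted effect of over 55% in size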
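Viability of the 2HG-overproducing fibrosarcoma line after 48 hours of compound exposure at 37 degrees C was determined by luminescence with CellTiter-Glo, and concentration-effect curves were then fitted and categorized.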
HT1080 IDH1KD tx: qHTS for induction of synthetic lethality in tumor cells producing 2HG: qHTS for the HT-1080-IDH1KD cell line; HT-1080 IDH1 knockdown viability, ATP luminescence, 48 h; Potency, µM (series often up to 46.1 µM), for inactives: at the top dose activity, negative = toxicity, hits mostly cytotoxic; 360,000 tested, 2% active; AID 686971, 2013;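 further: potency means the concentration at half of the fitted maximal effect; 0% = DMSO wells and -100% = cell-free medium wells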
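Luminescent ATP read-out (CellTiter-Glo, 10 min at room temperature) after 48 h compound exposure at 37 °C gave viability of IDH1-knockdown HT-1080 cells. Activity was normalised to DMSO and cell-free wells, then fitted as concentration-response curves.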
uPA generation: qHTS for Inhibitors of Cell Surface uPA Generation. cell surface uPA generation assay, qHTS. Potency, µM (series often up to 38.3 µM), for the others: at the top dose activity change, negative = inhibition, hits mostly inhibitors. 330,000 tested, 0.31% active. AID 540303, 2011; active means well fitted inhibition curve with a large enough effect; inconclusive means small, poorly fitted or top-dose-only effect; inactive means no such curve, though single readings can be large or run the other way; tested in mouse RAW 264.7 cells; further: potency means the concentration at half of the fitted maximal effect; nearly all actives have a fitted effect of over 55% in size
DT40 TDP1 no CPT: qHTS for Inhibitors of human tyrosyl-DNA phosphodiesterase 1 (TDP1): qHTS in cells in absence of CPT; DT40 Tdp1-/- hTDP1 cells, no CPT, ATP luminescence, 48 h; Potency, µM (top dose mostly 46.2 µM), for the others: top-dose activity change, negative = growth inhibition, usual class: inhibitors; 420,000 tested, 15% active; AID 686978, 2013; further: potency means the concentration at half of the fitted maximal effect; nearly all actives have a fitted effect of over 55% in size
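A cellular qHTS used chicken DT40 cells lacking endogenous Tdp1 but carrying stably transfected human TDP1. Compounds were applied without camptothecin, and cell growth kinetics were judged by ATP-dependent luminescence after ≥48 hr.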
Numbers without * were called inactive; ? = inconclusive; / = not tested or not shown; [ ] = remark or other dose. Unless noted, the call rests on the fitted dose curve; in most records, active means well fitted curve in the direction sought with a large enough effect; inconclusive means small, poorly fitted or top-dose-only effect, or another doubt; inactive means no such curve, though single readings can be large; an effect the other way counts as inactive or inconclusive. Unless noted, on the % scale 0 is the no-effect control and ±100 the full control effect.

SMILES	IL1B secr inh	TDP1 cell CPT	HT1080NT lethal	HT1080 IDH1KD tx	uPA generation	DT40 TDP1 no CPT
COc1ccccc1CNC(=O)C(C)Sc1ccc(C)cc1 (configuration not stated)	0	-3%	-3%	3%	2%	26µM*
CCOc1ccc(CNCc2ccccc2Cl)cc1	?	16µM*	-71%	-18%	?	?
Cc1ccc(Cl)c(OC(=O)Cn2cnc3c2c(=O)n(C)c(=O)n3C)c1	13	-3%	10%	10%	5%	13%
COc1cc(OC)c(Nc2nc3ccccc3nc2-n2nc(C)cc2C)cc1Cl	/	-10%	/	/	/	?
CCOC(=O)N1C/C(=C\c2ccccc2)C(=O)/C(=C/c2ccccc2)C1	?	4.6µM*	?	?	9%	3.7µM*
COc1cc2sc3ccc(C#Cc4ccccn4)cc3c(=O)c2cc1OC	-7	-89%	?	-1%	-13%	?
COc1ccc(NC(=O)c2cc(-c3cc(Cl)ccc3OC)n[nH]2)c(C)c1	?	?	?	?	/	18µM*
Cn1c(=O)c2cc(NC(=O)CCc3cccc(Cl)c3)ccc2n1Cc1cccc(C(F)(F)F)c1	55	-20%	28%	9%	/	-24%
Cc1ccc(S(=O)(=O)N2CCC(=O)N([C@H](COC(=O)Nc3ccccc3)Cc3ccccc3)CC2)cc1	-10	?	-11%	3%	/	18µM*
COc1ccc(OCCC(=O)OCC(=O)NCc2ccccc2OC)cc1	2	4%	7%	11%	4%	-4%
Cc1ccc(C(=O)/C=C/c2ccc3c(c2)OCO3)o1	-50*	18µM*	?	?	?	21µM*
CCC(C)Oc1ccc(/C=C/c2[nH]c(=O)[nH]c(=O)c2[N+](=O)[O-])cc1OC (configuration not stated)	-102*	55%	-25%	?	-1%	32%
COc1cc([N+](=O)[O-])cc(/C=N/NC(=O)c2ccc(C)nc2)c1O	0	5.2µM*	-2%	-19%	-4%	2.9µM*
COc1ccc2nc(NC(=O)C3CCN(S(=O)(=O)c4cccnc4)CC3)sc2c1	-23	12µM*	-1%	-4%	-8%	15µM*
CCN(CC)c1ccc2c(O)cc(=O)oc2c1	14	5%	1%	22%	2%	1%
COc1ccc(OC)c2c1C(=O)C(Cl)=C(Cl)C2=O	-117*	0.23µM*	?	3.3µM*	?	0.41µM*
O=C(O)c1ccc2c(c1)c1c3n2CCNC3CCC1 (configuration not stated)	1	8%	3%	3%	10%	-5%
CC(=O)c1ccc(N2CCN(c3ccc(S(=O)(=O)NCCCN(C)C)cc3[N+](=O)[O-])CC2)cc1	-19	23µM*	2%	-20%	?	23µM*
C=CCN(C(=O)CCC(=O)Nc1cc(C)on1)C(C(=O)NC1CCCC1)c1ccc(OC)cc1OC (configuration not stated)	-3	-6%	-4%	10%	-1%	-27%
COCCNC(=O)C(=O)NCC1OCCCN1S(=O)(=O)c1cccs1 (configuration not stated)	0	2%	15%	22%	-1%	-1%
COc1nc(NCCc2ccc(OC)c(OC)c2)nc(OC)n1	-17	-1%	6%	0%	-4%	-6%
Cc1cc(NC(=O)c2sccc2C)n(-c2nc3ccccc3[nH]2)n1	-82*	?	?	-27%	-4%	16µM*
COc1cc(-c2c(OC)cccc2OC)cc2c1OCCN(C(=O)CCC(=O)c1ccc(F)cc1)C2	/	-90%[9.04 µM]	/	/	/	-7%
COc1ccc(/C=N/Nc2ncnc(Cl)c2N)cc1OC	-15	5%	13%	20%	4%	?
COc1ccc(F)cc1-c1cc(NC=O)c2ncc(-c3cccc(C(F)(F)F)c3)n2c1	3	5.2µM*	?	5.2µM*	/	4.6µM*
SMILES	IL1B secr inh	TDP1 cell CPT	HT1080NT lethal	HT1080 IDH1KD tx	uPA generation	DT40 TDP1 no CPT
COc1ccccc1NC(=O)CSc1c2c(nc3ccccc13)CCC2	?	?	-6%	-26%	-4%	?
CC(C)(C)c1cc(NC(=O)c2cc(F)c(F)c(F)c2F)no1	35	29µM*	-11%	-4%	-5%	?
CC(OC(=O)c1ccccc1OCC(=O)Nc1ccc(Br)cc1)C(=O)NC1CCCC1 (configuration not stated)	/	8.9µM*	6%	11%	/	10µM*
O=C(Nc1cc(C(=O)N2CCN(c3ccccc3O)CC2)ccc1Cl)c1cccs1	?	?	-1%	-1%	11%	?
CC(C)C[C@H](NC(=O)[C@H](CCCCN)NC(=O)[C@H](CCCNC(=N)N)NC(=O)[C@H](C)NC(=O)[C@H](CO)NC(=O)[C@H](CCCCN)NC(=O)[C@H](CCCNC(=N)N)NC(=O)[C@H](C)NC(=O)CNC(=O)[C@@H](NC(=O)[C@H](Cc1ccccc1)NC(=O)CNC(=O)CNC(=O)[C@@H](N)Cc1ccccc1)[C@H](C)O)C(=O)N[C@@H](C)C(=O)N[C@@H](CC(N)=O)C(=O)N[C@@H](CCC(N)=O)C(=O)O	/	0%[4.12 µM]	/	/	/	-5%[4.12 µM]
CCOC(=O)Cc1c(-c2cccc(Br)c2)nc2c3ccccc3ccn12	7	?	-29%	-25%	/	18µM*
CC1CCCCN1CCNC(=O)c1cc2c(-c3ccccc3F)nn(C)c2s1 (configuration not stated)	-28	?	-10%	-25%	-24%	?
Cc1ccc(/C(O)=C2/C(=O)C(=O)N(CC(=O)O)C2c2ccc([N+](=O)[O-])cc2)cc1 (configuration not stated)	-13	13%	20%	7%	1%	?
CCOCC(=O)Nc1c(C(=O)N2CCN(c3ncccn3)CC2)oc2ccccc12	-12	?	0%	-2%	2%	12µM*
COc1cccc(Cn2cnc(-c3ccccc3OC)c2C2CC2)c1	0	?	?	?	/	21µM*
Cc1cccc(NC(=O)Cc2coc3ccc4ccccc4c23)n1	-3	10µM*	?	7.1µM*	-15%	16µM*
O=C(/C=C/c1ccccc1)c1ccc2c(c1)OCO2	-7	18µM*	-18%	0%	-15%	?

Assay outcomes (PubChem)
